Source: PubChem BioAssay
Neddylation inh – inhibitors of cullin neddylation, primary screen, biochemical, TR-FRET, uHTS, NAE and Ubc12. 360,000 tested, 0.58% active. AID 651699, 2012. inhibition, % at 25 µM. NEDD8-conjugating enzyme Ubc12 (Homo sapiens) + NEDD8-activating enzyme E1 regulatory …; in the data active = inhibition above about 36%
NPR1 activator – GC-A stimulated cGMP production enhancers – HEK293 GC-A cells, cGMP TR-FRET, EC30 ANP, primary screen | Atrial natriuretic peptide receptor 1 (Homo sapiens), P16066 | 0% at EC30 ANP, 100% saturating ANP | activation, % at 10 µM | 370,000 tested, 0.14% active; in the data active = activation above about 40%
NadD inh – inhibitors of S. aureus NadD, primary screen, biochemical, colorimetric, uHTS. Nicotinate-nucleotide adenylyltransferase NadD (Staphylococcus aureus N315). purified NadD enzyme, colorimetric absorbance read-out. inhibition, % at 20 µM. 360,000 tested, 0.78% active. AID 602399, 2012; in the data active = inhibition above about 26%
NPR2 activator – human GC-B receptor activators, primary screen, HEK293 GC-B cells, cGMP TR-FRET, EC30 CNP. Atrial natriuretic peptide receptor 2 (Homo sapiens), P20594. 0% at EC30 CNP, 100% saturating CNP. activation, % at 10 µM. 370,000 tested, 0.11% active;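 active = activation at 10 µM reaching about 35% in either raw or pattern-adjusted values, limit read from the data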
NadD conf – inhibitors of S. aureus NadD, confirmation, biochemical, colorimetric, single concentration; inhibition, % at 20 µM; purified S. aureus NadD, colorimetric enzyme assay; shares compounds with NadD inh; 2,000 tested, 13% active; in the data active = inhibition mostly above about 42%, no sharp cut-off; inactive = mostly below about 42%
An asterisk follows results filed as active; / = no result shown. The list is not random: actives were taken first. Their share in the collection is about 1.5%.

SMILES	Neddylation inh	NPR1 activator	NadD inh	NPR2 activator	NadD conf
COc1ccc(-n2c(=S)[nH]c3c(sc(=S)n3-c3ccccc3)c2=O)c(OC)c1	-24	8	30*	6	14
COC(=O)C1=C(O)/C(=C\c2ccc(CNS(=O)(=O)c3ccccc3)o2)N=C1C	2	-7	5	-3	/
NC(=O)[C@@H]1CC2(CC(c3cccc(NC(=O)CC(c4ccccc4)c4ccccc4)c3)=NO2)CN1C(=O)COc1ccc(Cl)cc1 (some centres not stated)	-15	0	39*	13	27
CCOc1ccc(CCN2C(=O)C(=O)N([C@@H](Cc3ccc(O)cc3)CN3CCC[C@H]3CN3C(=O)C(=O)NC[C@@H]3Cc3ccccc3)C[C@@H]2Cc2ccc(O)cc2)cc1	4	5	30*	4	32
O=C1NC[C@H](Cc2ccccc2)N(C[C@H]2CCCN2C[C@H](Cc2ccccc2)N2C[C@H](Cc3ccc(O)cc3)N(CCc3ccccc3)C(=O)C2=O)C1=O	2	3	25	-1	/
COCC(=O)N(c1ccc(C(C)(C)C)cc1)C(C(=O)NC(C)(C)C)c1cccnc1 (configuration not stated)	/	3	/	-2	/
Cc1cc(-c2csc(NC(=O)c3ccc(=O)[nH]c3)n2)c(C)n1Cc1ccccc1	-21	-8	48*	-6	40
CCCCNC(=O)C[C@H]1C[C@@]2(C(=O)OC)C(=C[C@H](C(C)(C)C)O[C@@H]2C)N(CCc2ccc(OC)c(OC)c2)C1=O	/	2	/	11	/
C(=C\c1ccccc1)/C=N/Nc1nc(N2CCCCC2)nc(N2CCCCC2)n1	0	1	35*	7	17
O=C1NC[C@H](Cc2ccccc2)N(C[C@@H]2CCCN2C[C@H](Cc2ccc(O)cc2)N2C[C@H](Cc3ccc(O)cc3)N(CCc3ccccc3)C(=O)C2=O)C1=O	7	2	30	4	/
CCCCc1nnn2c1C1c3cc(Br)ccc3CCN1C(=O)C2 (configuration not stated)	/	-6	/	-8	/
NC(=O)c1c(NC(=O)COC(=O)CSc2nnc(-c3ccc(Cl)cc3)o2)sc2c1CCC2	16	51*	40*	-5	8
C[C@@H](CO)N(Cc1cn(Cc2ccccc2)nn1)S(=O)(=O)c1ccccc1Br	/	2	/	-1	/
COC(=O)[C@]12C[C@H](CC(=O)N3CCCCC3)C(=O)N(CCc3ccc(OC)c(OC)c3)C1=C[C@H](COCc1ccccc1)O[C@@H]2C	/	7	/	3	/
NC(=S)N/N=C/c1ccc(-c2ccc([N+](=O)[O-])cc2)o1	-27	-7	33*	-11	10
O=C1[C@H]2[C@@H](c3ccc(Cl)cc3)N3C(=O)N(c4cccc(Br)c4)C(=O)[C@@]3(Cc3ccc(Cl)cc3)[C@H]2C(=O)N1C1CCCCC1	-20	-1	32*	0	-1
Cn1c(CNC(=O)CNC(=O)c2ccccc2F)cc(=O)n(C)c1=O	-3	-1	-3	1	/
Cc1ccc(NC(=O)c2cc(C(=O)c3cc(Cl)ccc3O)cn(-c3ccc(C)cc3)c2=O)cc1	12	0	31*	-1	-11
COc1ccc(/C=c2/sc3n(c2=O)C(c2ccccc2OC)C2=C(N=3)c3ccccc3CC2)cc1O (configuration not stated)	16	-6	53*	-8	27
O=[N+]([O-])c1cc(S(=O)(=O)Nc2ccc(Cl)cc2)ccc1N/N=C/c1ccncc1	0	-26	47*	-11	24
CCNc1ccc(Br)cc(C(=O)/C=C/c2ccccc2Cl)c1=O	9	2	34*	4	18
COc1ccc(-c2cc(C(=O)Nc3cccc(S(=O)(=O)NCc4ccco4)c3)c3ccccc3n2)cc1OC	37	5	58*	1	45*
CC1Nc2ncnc(N3CCc4ccccc4C3)c2N(Cc2ccc(Cl)cc2)C1=O (configuration not stated)	-2	/	43*	/	11
Cc1cc(C)c2c(N)c(C(=O)c3ccc(Cl)cc3)sc2n1	31	-13	-5	-2	/
COCCn1c(C)cc(C2=NNC(=Nc3ccccc3)SC2)c1C	-5	6	36*	2	4
